Reference: PubChem BioAssay AID1159580 (chemical genetic matrix, 2015)
Where “and” joins values, the source holds several entries; their conditions need not be identical. Equal values may be shown once. The whole screen tested about 5,500 compounds, of which about 2,000 (36%) were called active. Inconclusive results (about 18%) are left out. Rule as the data show it: active = normalized growth mostly below about 0.91 (no sharp cut-off); inconclusive = no clear call, values can overlap the other calls; inactive = mostly above about 0.92. The list shows a part of the results.

Assay: chemical genetic growth profiling, strain panel (AID 1159580);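 also: tested at 20 µM; growth read once vehicle control cultures reached saturation at 30 °C; 1 = growth at the plate median or of vehicle wells; lower values mean less growth of the strain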
Conditions: S. cerevisiae deletion strains, growth OD

Measured: normalized growth

Cn1nnnc1SCC1=C(C(=O)O)N2C(=O)C(NC(=O)C(O)c3ccccc3)C2SC1 (configuration not stated)
inactive: locus YAL013W, strain DEP1, active compounds read low 1.02 | locus YAL021C, strain ccr4, active compounds read low 0.97 | locus YAL026C, strain drs2, active compounds read low 0.972 | locus YAL030W, strain snc1, active compounds read low 0.983 | locus YBL061C, strain skt5, active compounds read low 0.97 | locus YBR009C, strain hhf1, active compounds read low 0.988 | locus YBR021W, strain FUR4, active compounds read low 1.01 | locus YBR023C, strain chs3, active compounds read low 0.964 | locus YBR171W, strain sec66, active compounds read low 0.945 | locus YBR229C, strain ROT2, active compounds read low 1.01 | locus YBR231C, strain swc5, active compounds read low 0.991 | locus YBR279W, strain paf1, active compounds read low 0.977 | locus YCL011C, strain gbp2, active compounds read low 0.971 | locus YCL016C, strain dcc1, active compounds read low 0.967 | locus YCL029C, strain bik1, active compounds read low 0.996 | locus YCL061C, strain MRC1, active compounds read low 0.968 | locus YCL069W, strain vba3, active compounds read low 0.973 | locus YCR088W, strain abp1, active compounds read low 0.975 | locus YDL005C, strain med2, active compounds read low 0.972 | locus YDL035C, strain GPR1, active compounds read low 1.03 | locus YDL040C, strain nat1, active compounds read low 0.984 | locus YDL074C, strain BRE1, active compounds read low 1.05 | locus YDL101C, strain DUN1, active compounds read low 1.02 | locus YDL134C, strain PPH21, active compounds read low 1.02 | locus YDL185W, strain tfp1, active compounds read low 1 | locus YDL192W, strain arf1, active compounds read low 1 | locus YDR001C, strain nth1, active compounds read low 0.979 | locus YDR069C, strain doa4, active compounds read low 0.978 | locus YDR101C, strain arx1, active compounds read low 0.99 | locus YDR137W, strain rgp1, active compounds read low 0.943 | locus YDR150W, strain NUM1, active compounds read low 1.03 | locus YDR159W, strain sac3, active compounds read low 0.985 | locus YDR162C, strain NBP2, active compounds read low 1.06 | locus YDR195W, strain ref2 0.969 | locus YDR297W, strain sur2, active compounds read low 0.983 | locus YDR318W, strain mcm21, active compounds read low 0.996 | locus YDR334W, strain swr1, active compounds read low 0.964 | locus YDR335W, strain msn5, active compounds read low 0.978 | locus YDR388W, active compounds read low 0.991 | locus YDR392W, strain spt3, active compounds read low 0.873 | locus YDR502C, strain sam2, active compounds read low 1.01 | locus YEL003W, strain gim4, active compounds read low 0.995 | locus YEL037C, strain rad23, active compounds read low 0.972 | locus YEL061C, strain CIN8 (second series), active compounds read low 0.978 | locus YEL061C, strain CIN8, active compounds read low 1.01 | locus YER015W, strain faa2, active compounds read low 0.99 | locus YER016W, strain bim1, active compounds read low 0.995 | locus YER110C, active compounds read low 0.997 | locus YER111C, strain swi4, active compounds read low 0.96 | locus YER155C, strain BEM2 (second series), active compounds read low 0.973 | locus YER155C, strain BEM2, active compounds read low 1.02 | locus YER167W, strain BCK2, active compounds read low 1.02 | locus YFR010W, strain ubp6, active compounds read low 0.974 | locus YGL078C, strain dbp3, active compounds read low 1 | locus YGL086W, strain mad1, active compounds read low 1 | locus YGL167C, strain pmr1, active compounds read low 0.967 | locus YGL173C, strain kem1, active compounds read low 0.97 | locus YGL227W, strain vid30, active compounds read low 0.984 | locus YGL240W, strain doc1, active compounds read low 0.992 | locus YGL248W, strain PDE1, active compounds read low 1.02 | locus YGL253W, strain hxk2, active compounds read low 0.98 | locus YGR078C, strain PAC10, active compounds read low 1.05 | locus YGR135W, strain pre9, active compounds read low 1.01 | locus YGR229C, strain SMI1, active compounds read low 1.03 | locus YGR252W, strain gcn5, active compounds read low 0.972 | locus YHR013C, strain ard1, active compounds read low 0.952 | locus YHR027C, strain rpn1, active compounds read low 0.968 | locus YHR030C, strain SLT2, active compounds read low 1.01 and 0.991 | locus YHR079C, strain IRE1 (second series), active compounds read low 1 | locus YHR079C, strain IRE1, active compounds read low 0.984 | locus YHR094C, strain hxt1, active compounds read low 1 | locus YHR129C, strain ARP1, active compounds read low 1.01 | locus YHR142W, strain chs7, active compounds read low 0.951 | locus YHR200W, strain rpn10, active compounds read low 1.01 | locus YIL066C, strain RNR3, active compounds read low 1.02 | locus YIL073C, strain SPO22, active compounds read low 1.03 | locus YIL125W, strain kgd1, active compounds read low 1.01 | locus YIR030C, strain dcg1, active compounds read low 1 | locus YJL092W, strain hpr5, active compounds read low 0.976 | locus YJL095W, strain BCK1 (second series), active compounds read low 0.987 | locus YJL095W, strain BCK1, active compounds read low 1.02 and 0.987 | locus YJL115W, strain asf1, active compounds read low 0.958 | locus YJL129C, strain trk1, active compounds read low 0.973 | locus YJL134W, strain LCB3, active compounds read low 1.01 | locus YJL154C, strain vps35, active compounds read low 0.982 | locus YJL164C, strain tpk1, active compounds read low 0.954 | locus YJL166W, strain qcr8, active compounds read low 0.968 | locus YJL168C, strain set2, active compounds read low 0.995 | locus YJL187C, strain SWE1 (second series), active compounds read low 1.02 | locus YJL187C, strain SWE1, active compounds read low 0.974 | locus YJR043C, strain POL32, active compounds read low 1.02 | locus YJR066W, strain TOR1, active compounds read low 0.938
